# Source: PubChem BioAssay (several laboratories)
# DAT uptake mod = modulates human dopamine transporter uptake under cocaine | Q01959 | LLC-PK1 hDAT cells, [14C]-dopamine uptake with cocaine IC80; actives deviate in either direction | actives 1.3% (n = 110,000) | B-score at 10 µM | AID 449768;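 active means Z score or B-score, a plate-position-corrected score, falls beyond the plate's 99.7% confidence bounds, in either direction; inactive means both scores lie inside the 99.7% bounds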;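 further: scored against the spread of the other compound wells on the same plate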
# Target sequence (Q01959 whole entry, looked up): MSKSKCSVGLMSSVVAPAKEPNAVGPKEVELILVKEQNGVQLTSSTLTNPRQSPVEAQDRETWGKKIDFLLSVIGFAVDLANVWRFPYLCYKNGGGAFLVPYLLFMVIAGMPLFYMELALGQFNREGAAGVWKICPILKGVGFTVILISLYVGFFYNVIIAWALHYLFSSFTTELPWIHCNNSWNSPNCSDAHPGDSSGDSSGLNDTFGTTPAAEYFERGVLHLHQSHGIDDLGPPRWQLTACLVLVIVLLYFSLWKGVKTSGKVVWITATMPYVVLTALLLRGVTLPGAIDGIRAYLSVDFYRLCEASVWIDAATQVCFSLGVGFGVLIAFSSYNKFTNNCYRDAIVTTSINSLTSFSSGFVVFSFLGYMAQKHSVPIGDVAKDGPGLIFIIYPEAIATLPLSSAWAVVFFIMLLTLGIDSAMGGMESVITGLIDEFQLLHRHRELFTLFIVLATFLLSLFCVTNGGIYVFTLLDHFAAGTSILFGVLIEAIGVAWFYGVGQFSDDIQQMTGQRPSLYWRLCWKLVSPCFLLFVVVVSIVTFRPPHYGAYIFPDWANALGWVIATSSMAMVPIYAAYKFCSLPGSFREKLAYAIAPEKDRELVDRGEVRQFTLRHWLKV
# WT yeast gro inh = growth inhibition of WT yeast, mitochondrial fusion screen; inhibition, % at 10 µM; actives 2.1% (n = 190,000); mitochondrial fusion phenotypic screen, WT strain; in the data active means inhibition above about 58%; tested in S. cerevisiae
# bCat KO growth = beta-catenin-lacking colon tumor cell growth suppression; actives 1.5% (n = 140,000); AID 818; viability, % at 10 µM; HCT116 beta-catenin knockout viability, CellTiter-Glo, 60 h; active compounds read low;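 active means viability at or under a set limit, the compound median less 4 SD, cut at about 6% in these data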;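 further: 0% = Hyamine 1622 control at 20 µM and 100% = untreated cell control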
# HCT116 PTEN-null = PTEN-deleted cell growth suppression | HCT116 PTEN-null viability, CellTiter-Glo, 60 h; active compounds read low | viability, % at 10 µM | actives 1.2% (n = 140,000);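 active means viability at or below a set limit, 4 SD under the median of all tested compounds, cut at about 3.7% in these data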;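 further: PTEN knockout HCT116 line with beta catenin targeted HCT116 as companion control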
# Starred values were filed as active, the others as inactive; nt = no result shown. This is a sample that favours compounds with a hit; in the whole collection about 3.6% have one here.
SMILES,DAT uptake mod,WT yeast gro inh,bCat KO growth,HCT116 PTEN-null
O=C1C(=O)c2ccccc2-c2ccccc21,-1.1,97*,1.7*,2.2*
COc1ccc(Oc2cc(NC(=O)c3nn(C)cc3[N+](=O)[O-])cc([N+](=O)[O-])c2)cc1,-0.097,13,1.6*,1.4*
NS(=O)(=O)c1ccc(N=Cc2c(O)n(C3CCCCC3)c(=O)n(C3CCCCC3)c2=O)cc1,-0.039,96*,17,nt
COc1ccc(NP(=O)(Oc2ccc(Cl)cc2)Oc2ccc(Cl)cc2)cc1OC,nt,65*,56,53
O=C(Cc1ccccc1)OCCN1CCCCC1,-0.6,9,98,105
COC(=O)c1c(N)n(Cc2ccc(OC)cc2)c2nc3ccccc3nc12,-1.1,71*,82,75
Cc1ccc(-c2nc(N(C)C3CCN(C)CC3)c3ccccc3n2)cc1,-0.39,38,1.4*,1.4*
COC(=O)C1=C(c2cccc(OC)c2OC)C[C@@H]2CC[C@H]1N2C(=O)NCc1ccc(C(F)(F)F)cc1,-0.22,nt,nt,nt
CC(=O)N1CN2CN(C1)CN(C(C)=O)C2,nt,-9,84,88
CCOC(=O)CC(NC(=O)C(Cc1ccc(N(CCCl)CCCl)cc1)NC(C)=O)C(=O)OCC (stereo not given),nt,-14,nt,nt
COc1ccccc1OCCCn1cc(C(=O)c2ccco2)c2ccccc21,-0.15,31,74,70
CCC(C)(C)n1nnnc1C(c1cccs1)N1CC=C(c2ccc(F)cc2)CC1 (stereo not given),0.061,72*,73,77
O=C(c1ccccc1)C(CN1CCCC1)c1ccccc1 (stereo not given),nt,23,1.8*,1.5*
COc1ccc(C2(c3cccc(O)c3OC)CCN(C(C)=O)CC2)cc1O,-0.39,nt,nt,nt
Cc1oc(-c2ccccc2)nc1CN1C(=O)CN=C(c2ccccc2)c2ccccc21,nt,58*,76,71
CSc1ccc(C(=O)C2CCCN(Cc3cc4ccccc4[nH]3)C2)cc1 (stereo not given),nt,66*,nt,nt
CCOC(=O)C1SC2(C(F)F)CC1(O)c1c(c(OC)c3occc3c1OC)O2 (stereo not given),-0.016,64*,106,92
COc1ccc(OCC(=O)N2CCN(Cc3nc4cc([N+](=O)[O-])ccc4n3C)CC2)cc1,nt,-12,79,86
CN(C)c1ccc(C(=O)c2ccc(N(C)C)cc2)cc1,-1.4,2,19,24
CCCCn1c(O)c(C=NC2CCCCC2N)c(=O)[nH]c1=O (stereo not given),-8.8*,-13,104,102
CCOC(=O)c1c(-c2ccc(OC)cc2)oc2ccc(OC(=O)N(C)C)cc12,-0.24,9,58,55
Oc1ccc2c3c1O[C@H]1c4[nH]c5ccccc5c4C[C@@]4(O)C(C2)N(CC2CC2)CC[C@]314,0.045,-1,nt,nt
Cc1oc2ccc(OC(=O)N(C)C)cc2c1C(=O)OC(C)C,-0.64,75*,82,74
CC1CCC/C=C/C2CC(O)CC2C(O)/C=C/C(=O)O1 (stereo not given),0.027,-7,2.8*,8
OCCNc1c2c(nc3ccccc13)CCCC2,0.3,65*,92,89
SMILES,DAT uptake mod,WT yeast gro inh,bCat KO growth,HCT116 PTEN-null
COC(=O)C1=C(c2cccc(OC)c2OC)C[C@@H]2CC[C@H]1N2C(=O)NC1CCCCC1,-0.77,nt,nt,nt
Nc1c2c(nc3sc4c(c13)CCCC4)CCCCC2,-1.5,-3,4.1*,7
CCCCn1c(O)c(C(C)=NC(Cc2c[nH]c3ccccc23)C(=O)OC)c(=O)[nH]c1=O (stereo not given),2.7*,9,82,100
C[C@H]1CCC/C=C/C2C[C@H](O)CC2[C@H](O)/C=C/C(=O)O1 (stereo not given in full),-0.21,-3,8,10
CCCCCCCC(=O)NC(Oc1ccccc1[N+](=O)[O-])C(Cl)(Cl)Cl (stereo not given),0.5,18,99,100
CCOC(=O)c1c(N)n(Cc2ccc(OC)cc2)c2nc3ccccc3nc12,0.65,-10,74,66
COC(=O)C1CN(C#N)N(c2ccc(Cl)cc2)C12c1ccccc1-c1ccccc12 (stereo not given),-0.66,74*,1.2*,1.0*
CCC(C)n1c(C)cc(C(N)=O)c1C (stereo not given),nt,-14,nt,nt
Cc1ccc(-n2cc(CNC(C)Cc3cnccn3)c(-c3cccc(C)c3)n2)cc1 (stereo not given),nt,66*,nt,nt
CSc1ccc(C(=O)C2CCCN(Cc3cccnc3)C2)cc1 (stereo not given),nt,-4,nt,nt
CC(C)(C)c1ccc(C(=O)C2CCCN(C3CCC3)C2)cc1 (stereo not given),nt,46,nt,nt
